The list is not random: actives were taken first. Their share in the collection is about 11%.
HCV inh: qHTS Assay for Inhibitors of Hepatitis C Virus (HCV); Huh7.5.1 HCVcc-Cre infection, luciferase reporter, 44 h; Potency, µM (top dose mostly 41.8 µM), actives largely listed as inhibitors; hit rate 3.4% among 340,000; AID 651820, 2012
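Infectious HCV cell culture screen: compound-treated cells (1,000/well, pre-plated 4 h) are infected with HCVcc-Cre at roughly 0.5 moi and grown 44 h. Infection is quantified by luciferase signal after 15 min substrate incubation at room temperature.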
Pf growth 48h: Primary qHTS for delayed death inhibitors of the malarial parasite plastid, 48 hour incubation | P. falciparum luciferase growth in erythrocytes, 48 h | AID 504832, 2011 | Potency, µM (doses to about 28.7 µM), actives largely listed as inhibitors | hit rate 5.9% among 310,000
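Growth was read as firefly luciferase luminescence after a 48 h, 37 C, 5% CO2 exposure of compounds to reporter-bearing P. falciparum cultures (0.1% parasitemia, 2% hematocrit final) in Albumax-supplemented RPMI 1640.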
Vaccinia mCherry: qHTS for Stage-Specific Inhibitors of Vaccinia Orthopoxvirus: mCherry Reporter Primary qHTS. hit rate 0.63% among 310,000. AID 720579, 2013. Potency, µM (titrated, usually from 36.5 µM), actives largely listed as inhibitors. Vaccinia virus mCherry reporter infection, fluorescence; calls by dose curve; tested in A549 cells; note: nearly all actives have a fitted effect of over 35% in size
Pf growth 96h: Primary qHTS for delayed death inhibitors of the malarial parasite plastid, 96 hour incubation; P. falciparum luciferase reporter growth, 96 h; Potency, µM (titrated, usually from 28.7 µM), hits mostly inhibitors; hit rate 6.9% among 320,000; AID 504834, 2011
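Erythrocytes infected with luciferase-expressing P. falciparum were dispensed at 2% hematocrit and 0.05% parasitemia (final), then incubated with compounds 96 hours at 37 C in 5% CO2. Luminescence after detection reagent addition reported growth.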
NS1 function inh: qHTS Assay for Inhibitors of Influenza NS1 Protein Function; Potency, µM (doses to about 46.1 µM); hit rate 0.4% among 270,000; AID 2326, 2010; calls by dose curve; note: actives are rising curves; nearly all actives have a fitted effect of over 50% in size
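In this qHTS, NS1 from influenza A is expressed in budding yeast, where it slows growth. Cells are switched from glucose to 2% galactose medium (pH 6.0, -URA), treated with compound, and growth recovery is read at OD600.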
VACV Venus inh: qHTS for Stage-Specific Inhibitors of Vaccinia Orthopoxvirus: Venus Reporter Primary qHTS; Potency, µM (doses to about 36.5 µM), actives largely listed as inhibitors; Vaccinia virus Venus reporter expression, fluorescence; AID 720580, 2013; hit rate 0.46% among 330,000; calls by dose curve; tested in A549 cells; note: nearly all actives have a fitted effect of over 30% in size
Of the large screens only hits and unclear results are named; the others gave an inactive call. Unless noted, calls come from the whole dose curve; as a rule, active = well fitted inhibition curve with a large enough effect; inconclusive = small, poorly fitted or top-dose-only effect, or another doubt; inactive = no such curve, though single readings can be large or run the other way.

C[C@@]12C(=O)Nc3cc(Cl)ccc3C(=O)N1[C@H]1c3ccccc3OC[C@@H]1[C@@H]2c1ccccc1	HCV inh inconclusive, Pf growth 48h inconclusive, Pf growth 96h 9.3µM, VACV Venus inh inconclusive (no result: NS1 function inh)
Cn1c(=O)c2c(nc(N3CCN(Cc4ccccc4)CC3)n2CCCc2ccccc2)n(C)c1=O	HCV inh inconclusive, Pf growth 48h 3.7µM, Pf growth 96h 6.6µM (no result: Vaccinia mCherry)
COc1cc(OC)cc(N2C(=O)CC(N3CCC(C(=O)N4CCCCC4)CC3)C2=O)c1 (configuration not stated)	Pf growth 96h 14.7µM
Cc1nc(N2CCN(C(=O)c3ccco3)CC2)c2c3c(sc2n1)CCC3	HCV inh inconclusive, Pf growth 48h inconclusive, VACV Venus inh inconclusive (no result: Vaccinia mCherry, Pf growth 96h)
COc1ccc2[nH]c(S(=O)Cc3ncc(C)c(OC)c3C)nc2n1 (configuration not stated)	Pf growth 48h 9.5µM, Pf growth 96h 8.5µM (no result: HCV inh, Vaccinia mCherry, NS1 function inh, VACV Venus inh)
CCC1=C(OC(=O)N(CC)CC)N2C(=O)OC(=NCCc3c[nH]c4ccccc34)[C@]2(C)[C@H]2C1=CC[C@H]1C(=O)N(CC(=O)OC)C(=O)[C@H]12	Pf growth 48h 9.3µM, Vaccinia mCherry inconclusive, Pf growth 96h 15µM
Clc1ccc(-c2ccc(/C=N/Nc3cc(N4CCOCC4)nc(N4CCOCC4)n3)o2)cc1	HCV inh inconclusive, Pf growth 48h 9.3µM (no result: Vaccinia mCherry)
Fc1ccc(-n2c(-c3ccc4ccccc4n3)n[nH]c2=S)cc1Cl	none (no result: NS1 function inh)
Cc1ccc2oc(=O)c3cc(C(=O)NCCCN4CC(C)CC(C)C4)sc3c2c1 (configuration not stated)	HCV inh inconclusive, Pf growth 48h 2.1µM
CO/N=C/c1ccc(Sc2ccc(C)cc2)c([N+](=O)[O-])c1	HCV inh inconclusive (no result: Vaccinia mCherry, Pf growth 96h)
COc1cccc(N2CCN(c3ncnc4c3cnn4-c3ccc(C)cc3C)CC2)c1	HCV inh 3.5µM, Vaccinia mCherry 14µM, Pf growth 96h 5.9µM, VACV Venus inh inconclusive (no result: Pf growth 48h)
CN1C(=O)c2ccccc2OC1(C)Cc1ccccc1 (configuration not stated)	none
CCCc1cc(C(=O)Cc2ccc(F)cc2)c(O)cc1O	Vaccinia mCherry inconclusive, VACV Venus inh inconclusive (no result: Pf growth 96h)
CC(=O)Nc1cccc(NC(=O)CSc2nn3c(=O)c(C)nnc3s2)c1	Pf growth 48h 9.3µM, Pf growth 96h 5.2µM
CCN(CCn1cccn1)Cc1cn[nH]c1-c1cccc2ccccc12	none (no result: Vaccinia mCherry, VACV Venus inh)
COc1ccc(C2C(C(=O)Nc3cccc(OC)c3)c3ccccc3C(=O)N2C)cc1 (configuration not stated)	Pf growth 48h inconclusive (no result: NS1 function inh)
Cc1ccc(CN2CC(C(=O)Nc3ccc(S(=O)(=O)N4CCCCC4)cc3)CC2=O)cc1 (configuration not stated)	Vaccinia mCherry inconclusive (no result: Pf growth 48h, Pf growth 96h, NS1 function inh)
Cc1ccc(C2(C)CC(C)(C)N(C(=O)CSc3nnc(C)s3)c3ccccc32)cc1 (configuration not stated)	HCV inh inconclusive, Pf growth 48h 13.1µM, Pf growth 96h inconclusive
CCN(Cc1ccccc1)C(=O)c1cc2c(=O)oc3ccc(C)cc3c2s1	HCV inh inconclusive, Pf growth 96h 4.7µM (no result: Pf growth 48h)
CC(C)c1ccc(/C=N/Nc2cc(N3CCOCC3)nc(N3CCOCC3)n2)cc1	HCV inh inconclusive, Pf growth 48h inconclusive
S=C(c1ccccc1)N1CCSCC1	none
CCOC(=O)c1c(-c2ccccc2)csc1NC(=O)C1CCCO1 (configuration not stated)	HCV inh 10µM
CC(=O)N1CCN(c2ccc(N=Cc3c(O)n(-c4ccc(Cl)cc4)c(=O)[nH]c3=O)cc2)CC1	none (no result: Vaccinia mCherry)
Cc1csc(C(C#N)C(=O)c2ccncc2)n1 (configuration not stated)	Pf growth 96h inconclusive

Source: PubChem BioAssay (National Center for Advancing Translational Sciences (NCATS))
